# Results from PubChem BioAssay AID588338 (NMMLSC, 2011).
# Where “and” joins values, the source holds several entries; their conditions need not be identical. Identical values can stand only once. Hit rate of the full screen: of about 1,300 compounds, about 20 (2%) were called active.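 How the source made its calls: active means inhibition above 50%, about 3 SD of the inhibition seen with non-fluorescent compounds; inactive means the rest.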 The list is a sample of the results.
# Experiment: GST-fluorescein capture on glutathione beads, confirmation, artefact control for arrestin-AP2 inhibitor project, biochemical, cherry pick 1, flow cytometry (AID 588338);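 further: fluorescein maleimide labelled GST captured on 4 micron glutathione beads; higher means more loss of bead fluorescence from quenching or blocked binding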
# Details: GST-fluorescein binding to GSH beads, fluorescence, counter-screen; at 10 µM; hits give high values
row,Structure (SMILES),inhibition
1,CCn1c(=O)n(CC)c2cc(N3CCCC3)c(NC(=O)c3ccccc3Br)cc21,-4.23% (inactive)
2,O=C(NCc1ccco1)c1ccc(CS(=O)(=O)Cc2ccc(F)cc2)o1,-8.88% (inactive)
3,COC(=O)C1CC2=C(CC(C)(C)CC2=O)N(c2ccccc2)C1=O (centres undefined),-0.09% (inactive)
4,NS(=O)(=O)c1ccc2nc(NC(=O)C3=COCCO3)sc2c1,-9.07% (inactive)
5,CCOc1ccc(-c2nnc(-c3ccco3)o2)cc1,-7.89% (inactive)
6,CC(C)c1nnc(NC(=O)CCC(=O)N2CCN(c3cccc(Cl)c3)CC2)s1,-10.6% (inactive)
7,CN(C)c1ccc(NC(=O)c2ccncc2)c2ccccc12,-4.94% (inactive)
8,Cc1ccc(CNC(=O)C2CC(=O)N(C3CCCCCCC3)C2)cc1 (centres undefined),-4.09% (inactive)
9,CC(CN1CCCCC1)OC(=O)c1ccccc1Cl (centres undefined),0.92% (inactive)
10,Cc1cccc(C)c1NC(=O)C(Cl)C(=O)c1ccccc1 (centres undefined),-5.59% (inactive)
11,COc1ccc(/C=C2\SC(=S)N(CCC(=O)Nc3ccccn3)C2=O)cc1OC,-0.03% (inactive)
12,Cc1cc(C(=O)Nc2ccc(C)c(S(=O)(=O)N3CCOCC3)c2)c2ccccc2n1,3.01% (inactive)
13,CC(C)C[C@H](NC(=O)N1CCn2c1nc1ccccc12)C(=O)NC1CC1,-5.48% (inactive)
14,CCOc1ccc(C(=O)NC2CCN(CC(=O)NCc3cccs3)CC2)cc1,-10.1% (inactive)
15,Cc1ccc(OCCCC(=O)Nc2ccc3c(c2)OCCO3)cc1,-3.79% (inactive)
16,Cc1cccc(NC(=S)NC(=O)c2ccc(Br)o2)c1,-2.99% (inactive)
17,Cc1cc(C(=O)OCC(=O)c2c(N)n(C)c(=O)n(C)c2=O)c(C)o1,-2.19% (inactive) and 1.72% (inactive)
18,CC(NC(=O)c1cc2cc(Cl)ccc2oc1=N)c1ccccc1 (centres undefined),-2.36% (inactive)
19,CCC(=O)Nc1nc2ccccc2n1Cc1ccccc1C,6.47% (inactive)
20,O=C(c1ccc(S(=O)(=O)NCc2ccco2)cc1)N1CCN(c2ccccc2)CC1,8.86% (inactive)
21,CC(=O)NCCNC(=O)c1cc(-c2cccc3ccccc23)nc2ccccc12,8.05% (inactive)
22,Cc1ccc(C)c(NC(=S)NNC(=S)Nc2ccc(C(C)C)cc2)c1,0.62% (inactive)
23,CC(C)(C)c1ccc(C(=O)NCCn2c(N)c(C#N)c3nc4ccccc4nc32)cc1,1.49% (inactive)
24,Cc1ccc(S(=O)(=O)/N=C(/Nc2ccccn2)c2ccc(Cl)cc2)cc1,-4.23% (inactive)
25,Cc1ccc(C2(C)NC(=O)N(CC(=O)Nc3ccccc3C(=O)N3CCCCC3)C2=O)cc1 (centres undefined),-3.63% (inactive)
26,C/C(=N\Nc1ccc([N+](=O)[O-])cc1)c1ccc(-n2nncc2C(C)(C)C)cc1,2.54% (inactive)
27,Cc1cccc(Nc2ccccc2C(=O)NCc2ccco2)c1C,-4.39% (inactive)

row,Structure (SMILES),inhibition
1,Cc1ccc(CN2C(=O)CCC2C(=O)NCCCN2CCCCC2C)cc1 (centres undefined),-11.5% (inactive)
2,CN1C(=O)/C(=C/c2ccco2)SC1=Nc1cccc(C(=O)O)c1,0.38% (inactive)
3,Cc1ccc(S(=O)(=O)N2CCN(C(=O)c3ccccc3-c3nc4ccccc4s3)CC2)c(C)c1,-4.41% (inactive)
4,Cc1ccc(S(=O)(=O)N2CCCCC2)cc1NC(=O)c1cccnc1,-0.2% (inactive)
5,COc1cccc(-n2c(SCC(=O)c3c[nH]c4ccccc34)nc3ccccc3c2=O)c1,57.9% (active)
6,COc1cc2c(cc1NC(=O)COC(=O)/C=C/c1ccccc1)oc1ccccc12,-10.3% (inactive)
7,Cc1ccc(OCCCCc2c(C)n[nH]c2C)cc1,-8.59% (inactive)
8,COCCNC(=O)Nc1ccc2nc(-c3ccco3)c(-c3ccco3)nc2c1,22.4% (inactive)
9,CC(NCCc1ccc(S(N)(=O)=O)cc1)C(=O)NCc1ccccc1 (centres undefined),1.19% (inactive)
10,Brc1ccccc1C1Nc2cccc3cccc(c23)N1,1.35% (inactive)
11,Cc1cc(C)cc(Oc2nc3c(C)cccn3c(=O)c2/C=C(\C#N)C(=O)NC2CCS(=O)(=O)C2)c1 (centres undefined),-0.21% (inactive)
12,CCCc1ccc(-c2csc(NC(=O)Cc3cccs3)n2)cc1,-4.6% (inactive)
13,COc1cc2c(cc1OC)CN(C(=O)c1cc(=O)c3ccccc3o1)CC2,-0.62% (inactive)
14,CC(Oc1ccccc1)C(=O)NN1Cc2ccccc2C1=N (centres undefined),-4.56% (inactive)
15,O=c1[nH]c2ccccc2n2c(-c3ccccc3)nnc12,36.4% (inactive)
16,COc1ccc(CCNc2ncnc3c2nnn3Cc2ccccc2)cc1,4.82% (inactive)
17,Cc1ccc(Nc2ccc(C(N)=O)cc2[N+](=O)[O-])cc1,-6.5% (inactive)
18,Cn1c(=O)c2c(nc(N/N=C/c3cccs3)n2Cc2ccc(Br)cc2)n(C)c1=O,0.63% (inactive)
19,Cc1ccc(Cl)cc1-c1ccc(/C=N/n2cnnc2)o1,-2.14% (inactive)
20,NC(=O)C1CCN(C(=O)CC2C(=O)NCCN2Cc2cccc(Oc3ccccc3)c2)CC1 (centres undefined),-3.68% (inactive)
21,Cn1c(=O)c([N+](=O)[O-])c(Oc2ccccc2)c2ccccc21,-0.63% (inactive)
22,O=C(NCC1(N2CCCCC2)CCCCC1)c1cccc(S(=O)(=O)Nc2ccccc2Cl)c1,-0.81% (inactive)
23,CCC(C(=O)OC)n1cnc2c(oc3ccccc32)c1=O (centres undefined),-1.51% (inactive)
24,CCOC(=O)N1CCN(C(=O)CNC(=O)Cc2ccc(Cl)cc2)CC1,-12.7% (inactive)
25,CN(C(=O)COC(=O)c1cc(=O)[nH]c2ccccc12)C1CCCCC1,-4.98% (inactive)
26,O=C(C1CCCO1)N1CCN(S(=O)(=O)c2ccc(Br)cc2)CC1 (centres undefined),-16.4% (inactive)
27,COC(=O)c1cc(NC(=O)c2nn(C)c(=O)c3ccccc23)cc(C(=O)OC)c1,-0.11% (inactive)
